Results taken from PubChem BioAssay AID1315 (University of Pittsburgh Molecular Library Screening Center, 2008).
This is one part of the list. A number with no mark means an inactive call. No rule for the calls is given here.

Assay: FP signal artefacts, PKD1 kinase format – biochemical, fluorescence polarization, 140K library, artefact control for PKD1 inhibitor project (AID 1315)
Conditions: PKD1 FP assay interference counter-screen, at 10 µM, stronger effect = higher value

Structure (SMILES) | inhibition [%]
Cc1ccc(NC(=O)C2CCCN(S(=O)(=O)c3c(C)noc3C)C2)c(C)c1 (stereo not drawn) | -13.6
COc1ccc(Nc2cc(C)nc(-n3nc(C)cc3C)n2)cc1 | -21.9
COc1ccccc1C(=O)NN1C(=O)C2C3C=CC(O3)C2C1=O (stereo not drawn) | -4.38
